Laboratory results reported in ChEMBL document CHEMBL3988442, “University of Dundee, Small-Polar-MMV Screening Library” (2021).
Values joined by “and” are separate entries in the source; they are usually repeats but may differ in a detail not shown here. Equal values may be shown once. In all, about 34,000 compounds went through this assay and about 290 (0.85%) showed an effect of 50% or more. For the sample, strong results were picked, then their nearest neighbours and some compounds at random.

System: Plasmodium falciparum
Experiment: Plasmodium falciparum sporozoite viability assay
Format: functional, organism-based
Set-up: scale not given: in the data most compounds retested in dose-response had high values

Row | Structure (SMILES) | Percent Effect | Percent Effect (10 mM as filed; unlikely as a test dose)
1 | COc1ccccc1C1(C(=O)NCCN2CCCCC2)CCOCC1 | 7.717% | –
2 | Cc1ccc(C2(C(=O)NCCCn3cccn3)CCOCC2)cc1 | – | -25.15% and -19.39%
3 | Cn1cnc(-c2cc(C(=O)N3CCOCC3)c3ccccn23)c1 | -1.371% | –
4 | CCC1CN(C(=O)c2cccnc2O)CCC(=O)N1Cc1ccccc1 (stereo unspecified) | – | -11.65% and -22.98%
5 | CN(C)C(=O)CN1CCC2(CC1)CN(S(C)(=O)=O)Cc1ccccc1O2 | -23.82% | –
6 | CC(O)CN1CCN(Cc2csc(-c3ncccn3)n2)CC1 (stereo unspecified) | – | 68.95% and 42.73% and 61.03%
7 | Cc1nccc([C@@H]2C[C@H]3CN(S(=O)(=O)c4ccccc4)C[C@H]3O2)n1 | -0.614% | –
8 | O=C(c1[nH]nc(C2CC2)c1Cl)N1CCCC1 | – | -32.9% and -32.97%
9 | COc1ccc(CN2CCO[C@H]3CN(C(=O)C4CC4)CC[C@H]3C2=O)cc1 | -7.815% | –
10 | Cl.O=C(NCC(F)F)c1cnc(C2CCCN2)cn1 (stereo unspecified) | 6.016% | –
11 | Cc1cc(NC(=O)c2ccc(CN3CC[C@H](O)C3)cc2)ccc1F | – | 96.75% and 98.24%
12 | Cc1ccc(CNC2CCCc3c2cnn3Cc2ccccc2)s1.Cl (stereo unspecified) | -20.07% | –
13 | CC(C)N(Cc1nc(-c2cccs2)no1)CC1CCC(=O)N1 (stereo unspecified) | 3.846% | –
14 | CC(C)(C)n1ncc2c1CCCC2NCc1cccc(C(N)=O)c1 (stereo unspecified) | – | -6.583% and -14.2%
15 | NCCO[C@H]1C[C@@H](O)C12CCN(C(=O)CCOc1ccccc1)CC2 | – | 3.322% and 1.71%
16 | CCn1ccc(C(=O)N2CCOC(c3nc(-c4cccs4)no3)C2)n1 (stereo unspecified) | – | -10.26% and 14.68% and 1.172%
17 | COc1cccc(-n2cc(CN(C)C(=O)c3cnc(O)cn3)cn2)c1 | – | 70.55% and 77.42%
18 | CC(NCC(=O)NCC(=O)Nc1ccc(F)cc1)c1cccs1 (stereo unspecified) | 0.1791% | –
19 | NC(=O)CC1CCN(C(=O)NCc2ccc(-c3ccn[nH]3)cc2)CC1 | 2.866% | –
20 | c1ccc(-c2nc(CN3CCOC(Cn4cncn4)C3)cs2)cc1 (stereo unspecified) | – | 57.17% and 32.5% and 36.71%
21 | Cc1ccc(C2CN(Cc3cccc4[nH]ccc34)CCO2)nc1 (stereo unspecified) | 9.691% | –
22 | CN(C)CCCn1cnc2cc(NC(=O)c3n[nH]c4c3CCC4)ccc21 | – | -35.39% and -25.92%

Row | Structure (SMILES) | Percent Effect | Percent Effect (10 mM as filed; unlikely as a test dose)
23 | Cc1ccnc(NC(=O)c2ccc(Cl)o2)c1 | – | 72.69% and 57.82%
24 | CO[C@H]1C[C@@H](O)C12CCN(C(=O)NCc1ccco1)CC2 | 8.391% | –
25 | CC(C)NC(=O)CC1CC2(CCN(CC3CC3)CC2)Oc2ccccc21.O=C(O)C(F)(F)F (stereo unspecified) | 11.82% | –
26 | CN1CCCC1CCn1ccnc1-c1nc(-c2ccccc2)no1 (stereo unspecified) | – | 77.95% and 70.89%
27 | COCC(=O)N1CCCC(C)(c2nncn2C)C1 (stereo unspecified) | 4.813% | –
28 | CCc1ncnc2c1CCN(CCOC)CC2.O=C(O)C(F)(F)F | 8.757% | –
29 | CC(C)(C)n1ncc2c1CCCC2NCc1ccc2c(c1)CCO2 (stereo unspecified) | – | 65.53% and 54.34%
30 | CS(=O)(=O)CCSc1nnc(Cc2ccccc2F)o1 | -5.789% | –
31 | O=C(O)CC(O)(CC(=O)O)C(=O)O.OC1CCN(Cc2ccnc(-c3cccnc3)n2)CC1 | -11.33% | –
32 | COCc1cnc2n1CCN(C(=O)c1ocnc1C)C2C (stereo unspecified) | 4.866% | –
33 | CNc1nc2c(s1)C(=O)CN(C(=O)[C@@H](N)Cc1cccc(OC)c1)C2 | -10.92% | –
34 | CN1C[C@@H](C(=O)N2CCOCC2)[C@@]2(CCc3ccccc3C(=O)N2)C1 | -1.963% | –
35 | CCCc1nc(CN2CCN(CC(O)c3ccccc3)CC2)no1 (stereo unspecified) | – | -24.09% and -24.64% and -18.14%
36 | Cn1cnc2c1CCN(Cc1csc(-c3ccccc3F)n1)C2 | – | 76.94% and 88.44% and 75.64%
37 | Oc1nnc(-c2cccs2)c2sc(N3CCCCC3)nc12 | – | 6.59% and -1.953%
38 | Cc1cccc(Nc2nccnc2C2CCCN(CC(=O)N(C)C)C2)n1 (stereo unspecified) | 4.997% | –
39 | Cc1ccccc1-n1c(C)cc(C(=O)N2CCn3c(C)nnc3C2)c1C | – | -10.25% and 8.528% and -8.016%
40 | Cc1nccc(C(=O)N2CCCC(c3cc(C(F)(F)F)[nH]n3)C2)n1 (stereo unspecified) | 8.419% | –
41 | CC(C)c1cc(C(=O)NCCn2nc3ccccn3c2=O)n[nH]1 | -7.561% | –
42 | O=C(Nc1ccc(Cl)cn1)c1nn(C2CCS(=O)(=O)C2)c2c1CCCC2 (stereo unspecified) | – | 72.26% and 68.39%
43 | Cc1ccnc(NCCNC(=O)CCNC(=O)c2ccccc2F)c1 | – | 3.593% and 6.463%
44 | CC(NCC1=Cc2cc(Cl)ccc2OC1)c1nnc2n1CCCC2 (stereo unspecified) | -0.2255% | –

Row | Structure (SMILES) | Percent Effect | Percent Effect (10 mM as filed; unlikely as a test dose)
45 | COc1ccc(-c2cnc(N(C)C)nc2C2CN(C(C)=O)CCO2)cc1 (stereo unspecified) | 14.8% | –
46 | O=C(Nc1ccccc1F)c1nn(C2CCS(=O)(=O)C2)c2c1CCCC2 (stereo unspecified) | – | 38.15% and 35.56%
47 | CCOc1cc(/C=C/c2ncc(C(=O)O)s2)cc(Br)c1OC | 6.645% | –
48 | c1ccc(-c2noc(CN3CCc4cncnc4C3)n2)nc1 | – | 68.57% and 81.28% and 66.45%
49 | Brc1cccc(-c2nnc(CNCCn3cccn3)o2)c1 | 2.399% | –
50 | Cc1cs/c(=N/C(=O)c2csc(NCC(C)C)n2)[nH]1 | – | -15.12% and -26.88%
51 | COc1ccc2c(c1)[C@@H](CCNC(C)=O)CC(C)(C)O2 | 3.641% | –
52 | CN(CC1(CO)CCCC1)c1nc2c(c(=O)[nH]1)Cc1ccccc1OC2 | – | 63.62% and 42.71%
53 | CN(C)c1ccc(C(=O)N2CCC(c3cc4ncccc4[nH]3)CC2)cc1 | -1.989% | –
54 | CCN(C(=O)c1cnc(-c2ccc3c(c2)OCO3)s1)C1CC1 | – | -15.93% and -34.81%
55 | Cc1ccc(CN2CCC3(CC2)CCN(C(=O)c2cccn2C)C3)cc1.O=C(O)C(F)(F)F | -1.664% | –
56 | O=c1cc(N2CCCC2)cnn1CCc1cccc(F)c1 | – | 40.92% and 61.99%
57 | CCNC(=O)C(C)NC(=O)c1cnc(-c2ccc(C)cc2C)s1 (stereo unspecified) | 5.538% | –
58 | CC(=O)NC1CCCN(C(=O)CNc2cc(Cl)cc(Cl)c2)C1 (stereo unspecified) | -3.441% | –
59 | COC(=O)CCCNC(=O)N1CCc2c([nH]c3ccc(Cl)cc23)C1 | – | 80.07% and 78.06%
60 | COCCNC(=O)C1(CCCc2cccnc2)CCCN1C (stereo unspecified) | 16.89% | –
61 | CC(C)Oc1ccc(CNC(=O)NCC(C)(C)C(N)=O)cc1F | -18.14% | –
62 | NC(=O)C1CCN(Cc2csc(-c3ncccn3)n2)CC1 | – | -22.27% and -16.43% and -15.46%
63 | CCC(=O)N1CCCC(C(=O)c2cnn(-c3ccc(F)cc3)c2N)C1 (stereo unspecified) | – | 46.01% and 80.8% and 57.02%
64 | CCc1cc(O)nc(C2CCCN2C(=O)c2cc(CC)on2)n1 (stereo unspecified) | 0.3331% | –
65 | O=C(CCc1ccsc1)Nc1ccnn1C1CCS(=O)(=O)C1 (stereo unspecified) | -2.999% | –
66 | OC[C@@H]1CCCN1c1ccc(-c2nc(CCc3ccccc3)no2)cn1 | -12.02% | –
